Source: the supplement of paper PMC6555819

Columns and labels:
Assay in all cases: PBM binding z-score (relative to random genomic background probes); higher = stronger binding; sequences stand for … in GC…GCGATTGACAGCGTAGAATGAAGG
[1] = tested on: PPARg:RXRa DBDmut IVT, anti-RXR (DBD mutation: RXRa K156A/R161A, NR concentration 270 nM, RXRa partner concentration 90 nM)
Summary of the method: (§1)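 Binding buffer was PBS pH 7.4 with 2% milk, 0.02% Triton X-100, 1 mM DTT, 0.2 mg/mL BSA and 0.4 mg/ml salmon testes DNA. In it, ligand-free nuclear receptor dimers were incubated 1 h on custom Agilent 4×180K protein-binding microarrays carrying double-stranded probes. Antibodies against each partner (one per run) detected binding, and z-scores were calculated against random background probes after regression normalization of scanned fluorescence.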

[2] = tested on: PPARg:RXRa IVT, anti-PPARg (NR concentration 270 nM, RXRa partner concentration 90 nM)
Summary of the method: as §1

[3] = tested on: PPARg DBDmut:RXRa IVT, anti-PPARg (DBD mutation: PPARg1 K132A/R137A, NR concentration 270 nM, RXRa partner concentration 90 nM)
Summary of the method: as §1

[4] = tested on: PPARg DBDmut IVT, anti-PPARg (DBD mutation: PPARg1 K132A/R137A, NR concentration 270 nM)
Summary of the method: as §1

[5] = tested on: PPARg homodimer (NR concentration 180 nM)
Summary of the method: as §1

[6] = tested on: PXR:RXRa (NR concentration 270 nM, RXRa partner concentration 90 nM)
Summary of the method: as §1

[7] = tested on: PXR homodimer (NR concentration 270 nM)
Summary of the method: as §1

[8] = tested on: RARa:RXR (NR concentration 270 nM, RXRa partner concentration 90 nM)
Summary of the method: as §1

[9] = tested on: RARa homodimer (NR concentration 270 nM)
Summary of the method: as §1

[10] = tested on: RARb:RXRa (NR concentration 270 nM, RXRa partner concentration 90 nM)
Summary of the method: as §1

| Sequence | PBM binding z-score [1] | PBM binding z-score [2] | PBM binding z-score [3] | PBM binding z-score [4] | PBM binding z-score [5] | PBM binding z-score [6] | PBM binding z-score [7] | PBM binding z-score [8] | PBM binding z-score [9] | PBM binding z-score [10] |
| --- | --- | --- | --- | --- | --- | --- | --- | --- | --- | --- |
| TCTAGTTGGTCAAAGGTTACACACTCGAAATGCG | 3.09 | 4.81 | 1.41 | 2.3 | 3.48 | 3.45 | 1.04 | 4.79 | 2.25 | 2.88 |
| AGAATGATGTTATTAAGATCAGGGAATTGCGGTC | -0.219 | 0.135 | 0.648 | 0.441 | 0.197 | -0.0155 | -0.0811 | 0.136 | 0.841 | -0.333 |
| CAGCCTAGGTCAGGGCCATTATAGGAGGAACGTT | 1.48 | 1.78 | -0.531 | -0.742 | 0.564 | 0.649 | -0.202 | 1.15 | 0.229 | 3.45 |
| TCTAGTTGGTCACGTAGGTCACACACGACGGGTA | 2.33 | 3.55 | 1.17 | 0.772 | 2.46 | 2.27 | 0.538 | 2.84 | 0.979 | 3.26 |
| CGTCAAAGTTCAACTAAGGTAACGTCAAGCACGC | 0.771 | 2.28 | 0.0665 | 0.943 | 3.82 | 5.69 | 4.39 | 4.56 | 1.85 | 5.3 |
| TCGAGAAGGTTACCAATGGGGCATTCAGCTTTCT | 1.39 | 0.663 | -1.15 | -0.173 | 0.132 | 0.773 | -1 | 1.49 | -0.803 | 2.26 |
| ATATGTAGGTTAAGGGTCATTCCGGTTGGTTCGC | 7.18 | 7.95 | 2.74 | 3.31 | 3.95 | 5.32 | 1.33 | 5.86 | 1.66 | 3.58 |
| AGTAGCAGGCCAAGTTTGGGTCACTCAAACAAAG | 0.369 | 1.17 | -1.1 | -1.36 | 0.195 | 0.663 | -0.57 | 1.64 | -0.486 | 1.72 |
| ACTAGCAGGCCAAGGGTCACTCCAGATTAGTCCG | 1.08 | 3.57 | -0.0917 | -0.469 | 1.44 | 2.68 | 0.019 | 3.79 | 0.278 | 3.42 |
| GATACAGGGTCAGCTGGAGGCCAGAGTATGGAAA | 1.09 | 2.28 | -0.601 | -0.834 | 2.9 | 3.53 | -0.0691 | 5.12 | 0.139 | 4.3 |
| CTACCAATGTGAACAAGGTCGTTGATTACTATTC | 0.604 | 0.639 | 0.446 | 0.752 | 0.968 | 1.99 | 1.41 | 1.89 | 1.01 | 0.831 |
| CAAACTAGGTCAAGAGGTCAACGTCCGCTTCCCG | 8.45 | 8.58 | 3.13 | 2.14 | 8.6 | 6.18 | 1.76 | 7.72 | 4.74 | 5.47 |
| CCTAGCAGGCCAGTCTGGGTCACTCAAGGCTTGA | 1.92 | 2.62 | -1.53 | -2.16 | -0.0647 | 0.811 | -0.718 | 1.45 | -1.53 | 1.42 |
| CCGTCTGGGGCAAAGGTTACCATACTCAGTACGA | 3.2 | 5.43 | -0.238 | -0.231 | 1.64 | 2.45 | -0.428 | 4.24 | -0.0466 | 2.5 |
| CAGCCTAGGTCAGCGCCAGTATAGGAGGAACGTT | 1.84 | 1.37 | -1.15 | -0.469 | 0.899 | 0.373 | -0.685 | 1.15 | -0.632 | 3.71 |
| GATACAGGGTCAGCTAGAGGCCAGAGTCTGGAAA | 1.42 | 2.41 | -0.329 | -0.829 | 2.68 | 3.16 | -0.43 | 4.74 | 0.22 | 4.16 |
| CCTTACGGGTCACTGACAGATTATAGCATTTGGA | 3.42 | 3.85 | 0.84 | 0.266 | 2.31 | 3.04 | 0.241 | 4.3 | 1.11 | 3.93 |
| AGTCAAAGTACATCTAGGTAACGTAAGATATGCT | 0.968 | 2.23 | 0.568 | 1.11 | -0.552 | -0.0859 | 0.334 | -0.223 | 0.0853 | 0.801 |
| CCAACTAGGTCACGAAAGGTCAAAGTCGAATGAC | 8.35 | 8.54 | 1.23 | 0.869 | 6.09 | 7.02 | 3.52 | 7.39 | 3.62 | 5.63 |
| CCGACTGGGGCGAGGTTACCATAACGCACAGCCA | 0.314 | 0.726 | -1.05 | -1.46 | 0.254 | 0.372 | -0.517 | 1.1 | -0.00275 | 0.965 |
| TCTAGCAGGCCAGAGCGTCACTCAAGAGGTACGG | 0.578 | -0.464 | -0.145 | -0.832 | -1.42 | -0.785 | -0.819 | -0.492 | -0.772 | -0.306 |
| TCTTGTAGATCAATAGAGGTTAAGAAAGTGCGCT | 1.96 | 1.06 | 0.946 | 0.475 | 0.36 | 2.86 | 0.0612 | 1.67 | -0.172 | 0.91 |
| TCTGATAGGTCAACGATGGTCAGCTAATCTGCTA | 3.63 | 3.48 | 0.759 | 0.735 | 2.17 | 3.01 | -0.308 | 3.7 | 1.12 | 4.44 |
| CCTACTGGGCCACGAAATGTCATTGATTCAGTGA | 6.24 | 5.34 | 0.216 | -0.527 | 0.759 | -0.308 | -0.533 | 0.0426 | -0.591 | 0.57 |
| CGAACTAGGTAATCCAGGACAGTGAATACATTGA | 5.67 | 4.69 | 0.81 | 0.796 | 0.0161 | -0.34 | -0.311 | -0.156 | 0.04 | 0.0507 |
